# Rows were chosen to be rich in hits. Some 19% of all compounds tested hit in one or more screens of this group.
# TDP1 cell noCPT – qHTS for Inhibitors of human tyrosyl-DNA phosphodiesterase 1 (TDP1): qHTS in cells in absence of CPT. 420,000 compounds, 15% hits. Potency, µM (titrated, usually from 46.2 µM), for inactives: at the top dose activity change, negative = growth inhibition, hits mostly inhibitors. DT40 Tdp1-/- hTDP1 cells, no CPT, ATP luminescence, 48 h; further: potency means the concentration at half of the fitted maximal effect; nearly all actives have a fitted effect of over 55% in size
#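 Readout: luminescence from CellTiter-Glo after 30 min in the dark at RT. Cells: DT40 Tdp1-/- with stable hTDP1, 400/well. Exposure: compounds alone, ≥48 hr, 37 °C.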
# uPA surface inh – blocks generation of uPA at the cell surface; cell surface uPA generation assay, qHTS; 330,000 compounds, 0.31% hits; Potency, µM (top dose mostly 38.3 µM), for inactives: top-dose activity change, negative = inhibition, usual class: inhibitors; active means well fitted inhibition curve with a large enough effect; inconclusive means small, poorly fitted or top-dose-only effect; inactive means no such curve, though single readings can be large or run the other way; tested in mouse RAW 264.7 cells; further: potency means the concentration at half of the fitted maximal effect; nearly all actives have a fitted effect of over 55% in size
# IL-1B inflam inh – blocks inflammasome-driven IL-1 beta release; THP-1 LPS/ATP IL-1B secretion, AlphaLISA, 16 h; active compounds read low; activity change, % at 57.5 µM; 360,000 compounds, 4.7% hits; AID 743279; in the data active means activity change below about -50%; inconclusive means mostly about -30% to -49%
#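 THP-1 cells pretreated 1 hr with compounds (up to 57.5 uM final), then stimulated with LPS (250 ng/mL final) plus ATP (1.25 mM final); secreted IL-1B measured by AlphaLISA after 16 hr, decreased signal indicating inhibition.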
# HT1080 IDH1KD tx – toxicity to HT-1080 IDH1 knockdown cells (counter line); AID 686971; HT-1080 IDH1 knockdown viability, ATP luminescence, 48 h; 360,000 compounds, 2% hits; Potency, µM (highest dose often 46.1 µM), for the others: at the highest dose activity, negative = toxicity, usual class: cytotoxic;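 further: potency means the concentration at half of the fitted maximal effect; 0% = DMSO wells and -100% = cell-free medium wells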
#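 After a 2 h attachment period, IDH1KD HT-1080 cells took pin-transferred compound for 48 h at 37 °C; ATP-based luminescence after 10 min room-temperature reagent incubation reported viability.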
# HT1080NT lethal – kills 2HG-producing HT-1080-NT fibrosarcoma cells. HT-1080-NT fibrosarcoma viability, CellTiter-Glo ATP luminescence, 48 h. Potency, µM (doses to about 46.1 µM), inactives show top-dose activity, negative = less viability, usual class: cytotoxic. 360,000 compounds, 1.6% hits. AID 686970;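 further: NT is the 2HG producing partner of a matched IDH1 knockdown line; potency means the concentration at half of the fitted maximal effect; 0% = DMSO-treated cells and -100% = media-only wells without cells; nearly all actives have a fitted effect of over 55% in size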
#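 Luminescent CellTiter-Glo readout after 48 hours of compound exposure at 37 degrees C defined viability of HT-1080-NT cells. Activity was normalized to DMSO wells and cell-free media wells; concentration-response curves were fitted and assigned curve classes.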
# DT40 TDP1 CPT – growth inhibition of DT40 Tdp1-/-;hTDP1 cells with camptothecin (screen for TDP1 inhibitors); chicken DT40 Tdp1-/-;hTDP1 cells + 20 nM CPT, ATP luminescence, 48 h; Potency, µM (titrated, usually from 46.2 µM), inactives show at the highest dose activity change, negative = growth inhibition, most hits filed as inhibitors; 420,000 compounds, 12% hits; further: potency means the concentration at half of the fitted maximal effect; nearly all actives have a fitted effect of over 55% in size
#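 Chicken DT40 Tdp1-/- cells complemented with human TDP1, 400 cells/well, exposed to compounds plus 20 nM camptothecin for at least 48 h at 37 C; viability read as ATP content by CellTiter-Glo luminescence.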
# Active calls of the source: *; ? = inconclusive; . = not tested or not shown; [ ] = dose if it differs, or a comment. Unless noted, the call rests on the fitted dose curve; in most records, active means well fitted curve in the direction sought with a large enough effect; inconclusive means small, poorly fitted or top-dose-only effect, or another doubt; inactive means no such curve, though single readings can be large; an effect the other way counts as inactive or inconclusive. Unless noted, on the % scale 0 is the no-effect control and ±100 the full control effect.
SMILES,TDP1 cell noCPT,uPA surface inh,IL-1B inflam inh,HT1080 IDH1KD tx,HT1080NT lethal,DT40 TDP1 CPT
O=C(c1ccc(OC2CCN(Cc3ccccn3)CC2)cc1)N1CCCCO1,3%,1%,37,10%,11%,10%
CCOC(=O)N1N=C(C)CC1(O)c1ccccc1 (configuration not stated),-29%,1%,8,20%,21%,-25%
COc1ccc(N2CC(C(=O)Nc3cccnc3)CC2=O)cc1 (configuration not stated),17%,5%,26,5%,8%,16%
COc1ccc(-n2nc([N+](=O)[O-])c(=NCCc3cccc(C)c3)n2O)cc1,?,-3%,-11,-3%,-7%,?
O=C(Nc1ccc(-n2cccn2)cc1)C1CCCCN1Cc1cccc2c1OCO2 (configuration not stated),4.6µM*,?,28,?,?,6.5µM*
COc1cc(/C=N/Nc2nc3ccccc3[nH]c2=O)ccc1O,-7%,4%,5,19%,7%,-7%
CNC(=O)C[C@@H]1C(=O)N(c2ccc(OC)cc2)CC1(C)C,-8%,.,12,18%,13%,0%
Cc1onc(-c2ccccc2)c1C(=O)N/N=C(\N)COc1ccc(Cl)cc1,?,.,6,?,?,16µM*
COc1ccc(-c2cc(C(=O)N(C)CC(=O)Nc3ccccc3Br)c3ccccc3n2)cc1OC,18µM*,-4%,-29,-18%,?,16µM*
Cc1ccc(-c2csc(NC(=O)CCNC(=O)c3ccco3)n2)cc1,?,13%,9,-18%,-20%,-2%
COc1ccc(S(=O)(=O)N2CCCCCC2)cc1NC(=O)CN1C(=O)NC(C)(c2ccc(C)cc2)C1=O (configuration not stated),?,3%,-12,-10%,-1%,?
COCCn1nnnc1C(c1ccc(OC)cc1)N1CCC(C)CC1 (configuration not stated),-25%,1%,-4,5%,-4%,?
COc1cc2c(C#CCCO)c(-c3ccc(C#N)cc3)oc(=O)c2cc1OC,?,-1%,0,-17%,-14%,-20%
CCOc1ccc2nc(N/C(N)=N/C(=S)Nc3cccc(OC)c3)nc(C)c2c1,?,4%,-55*,9%,-2%,?
O=C1CCCN1CCCN1CC(C(=O)N(CCO)Cc2ccccc2)CCC1=O (configuration not stated),10%,-1%,8,6%,-14%,2%
CCOC(=O)C1(C)CCN1C(=O)c1cncc(Br)c1 (configuration not stated),-2%,.,0,4%,29%,-18%
CCOC(=O)N1CCC(N(CCOC)C(=O)Nc2ccc(Cl)c(Cl)c2)CC1,10µM*,3%,-63*,-27%,5%,18µM*
O=C(c1ccco1)N1CCN(CCOCCOc2cccc3ccccc23)CC1,?,3%,7,-25%,-7%,?
CC(C)=CCc1c2c(c(O)c3c(=O)c4c(oc13)-c1cc(O)c(O)cc1OC4C=C(C)C)C=CC(C)(C)O2 (configuration not stated),?,3%,2,0%,0%,?
Cc1oc(-c2cccs2)cc1C(=O)N1CCCC(C)(C(=O)O)C1 (configuration not stated),-15%,.,27,5%,6%,1%
Cc1ccc(C2C=C(c3ccc4c(c3)OCO4)Nc3ncnn32)cc1 (configuration not stated),?,-3%,-8,-2%,-4%,-29%
COCCCn1c(-c2ccco2)nc2ccccc2c1=O,-29%,-6%,5,2%,-3%,-19%
Nc1c(C(=O)NCCN2CCOCC2)c2nc3ccccc3nc2n1CCc1ccccc1,21µM*,9%,-59*,?,?,?
CCOC(=O)c1c(NC(=O)COC(=O)CCOc2cc(C)ccc2C)sc(C(=O)N(C)C)c1C,-5%,-2%,12,5%,3%,-5%
COc1ccc(CC2=CC(=O)c3ccccc3C2=O)cc1,2.1µM*,?,-98*,?,?,1.8µM*
SMILES,TDP1 cell noCPT,uPA surface inh,IL-1B inflam inh,HT1080 IDH1KD tx,HT1080NT lethal,DT40 TDP1 CPT
CCN(CC)CCNC(=O)CCc1c(C)nc2c(c(C)nn2-c2ccc(C)c(C)c2)c1C,16µM*,-3%,-7,26µM*,?,?
COc1ccc(Oc2c(Cl)cnn(-c3ccc(C)cc3)c2=O)cc1,26µM*,-7%,-114*,-4%[9.24 µM],?,?
Cc1sc2nc(CN(Cc3cccs3)C(=O)C3CC3)[nH]c(=O)c2c1C,9.2µM*,-6%,-15,-1%,-1%,16µM*
COc1ccc(OC)c(/C=N/NC(=O)CNC(=O)c2ccc(S(=O)(=O)N3CCOCC3)cc2)c1,-2%,-10%,16,15%,15%,29%
COc1ccc2[nH]cc(CCNc3ncnc4ccc(-c5cccc(C#N)c5)cc34)c2c1,?,.,.,.,.,21µM*
O=C(CC1SC(=O)N(c2ccccc2)C1=O)Nc1ccc(Cl)cc1 (configuration not stated),21µM*,-2%,0,11%,14%,7.3µM*
COc1ccc(CN(C(=O)c2cccc(OC)c2)C2CCS(=O)(=O)C2)cc1 (configuration not stated),5%,-1%,15,10%,8%,17%
O=C(CC1(O)C(=O)Nc2cc(Cl)cc(Cl)c21)c1ccccc1O (configuration not stated),?,-7%,-80*,?,?,?
CC(C)Cn1c(CN2CCN(c3cccc(Cl)c3)CC2)nc2c1c(=O)[nH]c(=O)n2C,21µM*,.,.,.,.,18µM*
CCOC(=O)C1=C(C)NC(=O)NC1c1ccccc1OCc1c(F)cccc1Cl (configuration not stated),16µM*,-9%,-9,-16%,-10%,23µM*
COc1ccc(CCNC(=O)C2CCN(Cc3nc(-c4cccc(Cl)c4)oc3C)CC2)cc1OC,21µM*,-4%,-3,-24%,-10%,18µM*

# Source: PubChem BioAssay
